Assay results as given in PubChem BioAssay (Tox21).
Records with an inconclusive call do not appear. A call without a number means that no potency is given here. Unmarked numbers belong to inactive results. Calls of active or inactive are those of the source. Unless noted, the call rests on the fitted dose curve; in most records, active means well fitted curve in the direction sought with a large enough effect in the repeat runs; inconclusive means weak or mixed curves; inactive means no such curve, though single readings can be large; an effect the other way counts as inactive or inconclusive.

What was measured:
[1] = qHTS assay to identify small molecule antagonists of the thyroid receptor (TR) signaling pathway - cell viability counter screen (AID 743064); further: nearly all actives have a fitted effect of over 50% in size
Summary of the method: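 Plate GH3.TRE-Luc cells; incubate 4 h at 37 °C; add compound, then T3 to 1 nM final; incubate 23.5 h; add CellTiter-Fluor; incubate 30 min at 37 °C, 5% CO2; read fluorescence.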

[2] = qHTS assay to identify small molecule antagonists of the thyroid receptor (TR) signaling pathway (AID 743065); further: series mostly up to about 70 µM; nearly all actives have a fitted effect of over 55% in size
Summary of the method: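 GH3.TRE-Luc rat pituitary cells (two TREs driving luciferase) were dosed with compound, then stimulated with 1 nM T3 (final) for 23.5 h at 37 C. ONE-Glo luminescence was the read-out, with CellTiter-Fluor fluorescence as the cytotoxicity counter-screen.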

[3] = tested on: thyroid hormone receptor (rat, GH3 cells); experiment: qHTS assay to identify small molecule agonists of the thyroid receptor (TR) signaling pathway (AID 743066; calls by dose curve)
[4] = target: Estrogen receptor (Homo sapiens) (UniProt P03372); experiment: qHTS assay to identify small molecule antagonists of the estrogen receptor alpha (ER-alpha) signaling pathway (AID 743069; active means well fitted curve in the direction sought with a large enough effect in the signal ratio in the repeat runs, not every such curve was filed as active; the % refers to the signal ratio)
Sequence of Estrogen receptor (Homo sapiens) (P03372 whole entry, looked up): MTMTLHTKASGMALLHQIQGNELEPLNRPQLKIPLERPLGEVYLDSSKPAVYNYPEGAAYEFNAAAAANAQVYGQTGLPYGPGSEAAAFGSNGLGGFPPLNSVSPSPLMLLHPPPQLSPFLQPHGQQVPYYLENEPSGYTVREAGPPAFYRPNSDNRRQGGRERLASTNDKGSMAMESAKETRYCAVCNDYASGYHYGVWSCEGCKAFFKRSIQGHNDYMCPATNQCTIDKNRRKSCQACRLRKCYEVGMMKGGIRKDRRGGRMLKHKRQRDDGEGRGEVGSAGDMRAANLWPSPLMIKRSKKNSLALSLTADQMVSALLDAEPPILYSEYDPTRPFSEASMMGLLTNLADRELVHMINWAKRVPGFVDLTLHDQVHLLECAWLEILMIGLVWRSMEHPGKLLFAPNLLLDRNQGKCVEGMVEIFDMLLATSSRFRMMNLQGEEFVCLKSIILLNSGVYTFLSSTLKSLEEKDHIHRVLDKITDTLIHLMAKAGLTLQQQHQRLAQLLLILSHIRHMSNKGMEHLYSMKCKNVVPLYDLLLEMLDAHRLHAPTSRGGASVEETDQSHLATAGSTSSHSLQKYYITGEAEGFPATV
Summary of the method: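 Beta-lactamase FRET fluorescence is read after 2 hr at room temperature with LiveBLAzer B/G substrate. Before that, ER-alpha-bla HEK293 cells sit 4 hr after plating, then receive compound plus 17beta-estradiol and incubate 18 hr at 37C.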

[5] = qHTS assay to identify small molecule antagonists of the estrogen receptor alpha (ER-alpha) signaling pathway - cell viability counter screen (AID 743074; calls by dose curve;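 further: HEK293 cells carrying ER-alpha-UAS-bla reporter stimulated with 17beta-estradiol; nearly all actives have a fitted effect of over 45% in size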)
[6] = target: Estrogen receptor (Homo sapiens) (UniProt P03372); experiment: qHTS assay to identify small molecule agonists of the estrogen receptor alpha (ER-alpha) signaling pathway (AID 743075; calls by dose curve;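 further: HEK293 GripTite cells with ER-alpha and UAS-driven beta-lactamase reporter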)
[7] = target: Estrogen receptor (Homo sapiens) (UniProt P03372); experiment: qHTS assay to identify small molecule agonists of the estrogen receptor alpha (ER-alpha) signaling pathway using the BG1 cell line (AID 743079); further: nearly all actives have a fitted effect of over 20% in size; further: potency means the concentration at half of the fitted maximal effect
[8] = qHTS assay to identify small molecule antagonists of the estrogen receptor alpha (ER-alpha) signaling pathway using the BG1 cell line (AID 743080; calls by dose curve;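 further: BG1 cells stimulated with 17beta-estradiol alongside compound; series mostly up to about 70 µM; nearly all actives have a fitted effect of over 25% in size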)
Summary of the method: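 Seeding, 24 h rest, compound transfer from DMSO, 17beta-estradiol addition, 21.5 h incubation, CellTiter-Fluor (30 min, 37 C), then ONE-Glo (30 min, room temperature): this sequence was run on BG1-Luc-4E2 reporter cells.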

[9] = qHTS assay to identify small molecule antagonists of the estrogen receptor alpha (ER-alpha) signaling pathway using the BG1 cell line - cell viability counter screen (AID 743081);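 further: compound given together with 17beta-estradiol as the ER stimulus; series mostly up to about 70 µM; nearly all actives have a fitted effect of over 45% in size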
Aromatase (Homo sapiens) = Aromatase (Homo sapiens) (UniProt P11511); experiment: qHTS assay to identify aromatase inhibitors (AID 743083); further: series mostly up to about 70 µM; nearly all actives have a fitted effect of over 55% in size
Sequence of Aromatase (Homo sapiens) (P11511 whole entry, looked up): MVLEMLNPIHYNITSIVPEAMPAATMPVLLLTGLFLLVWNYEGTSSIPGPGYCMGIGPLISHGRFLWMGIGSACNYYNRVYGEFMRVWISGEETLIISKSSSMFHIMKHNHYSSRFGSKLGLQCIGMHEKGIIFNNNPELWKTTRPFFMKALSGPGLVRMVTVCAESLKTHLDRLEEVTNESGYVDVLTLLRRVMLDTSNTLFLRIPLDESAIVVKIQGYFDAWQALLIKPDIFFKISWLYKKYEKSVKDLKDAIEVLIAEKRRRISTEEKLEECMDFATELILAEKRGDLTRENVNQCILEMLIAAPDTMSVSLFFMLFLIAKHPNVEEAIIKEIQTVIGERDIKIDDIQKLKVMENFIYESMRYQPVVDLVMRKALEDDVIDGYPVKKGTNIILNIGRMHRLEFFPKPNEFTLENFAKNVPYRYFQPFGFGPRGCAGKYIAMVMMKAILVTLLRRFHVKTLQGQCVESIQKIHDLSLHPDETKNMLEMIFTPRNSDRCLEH

SMILES	Potency [1]	Potency [2]	outcome [3]	outcome [4]	outcome [5]	outcome [6]	Potency [7]	Potency [8]	outcome [9]	Potency (Aromatase (Homo sapiens))
Oc1cn2c(n1)Nc1ccc(Cl)c(Cl)c1C2	inactive	inactive	inactive	inactive	inactive	inactive	inactive	inactive	inactive	inactive
CCNC(=O)C1CC(C)CCC1C(C)C (stereo not drawn)	inactive	inactive	inactive	inactive	inactive	inactive	inactive	inactive	inactive	inactive
CC(C)NCC(O)COc1ccc(COCCOC(C)C)cc1 (stereo not drawn)	inactive	inactive	inactive	inactive	inactive	inactive	inactive	inactive	inactive	
CC(=O)OC(C)OC(=O)C(C)c1ccc(-c2ccccc2)c(F)c1 (stereo not drawn)	inactive	inactive	inactive	inactive	inactive	inactive	inactive	inactive	inactive	inactive
CCOC(=O)c1ncn2c1CN(C)C(=O)c1cc(F)ccc1-2	inactive	inactive	inactive	inactive	inactive	inactive	inactive	inactive	inactive	inactive
Nc1ccc2cc(S(=O)(=O)O)cc(O)c2c1	inactive	inactive	inactive	inactive	inactive	inactive	inactive	inactive	inactive	inactive
CCCCCCN	inactive	inactive	inactive	inactive	inactive	inactive	inactive	inactive	inactive	inactive
CCCC(=O)C(C)=O	inactive	inactive	inactive	inactive	inactive	inactive	inactive	inactive	inactive	inactive
O=C(O)Cc1ccc(Cl)cc1Cl	inactive	inactive	inactive	inactive	inactive	inactive	inactive	inactive	inactive	inactive
C=C(C)C(=O)OCc1ccccc1	inactive	inactive	inactive	inactive	inactive	inactive	inactive	inactive	inactive	inactive
C[C@@H](O)[C@H]1C(=O)N2C(C(=O)O)=C(SCCN=CN)C[C@H]12	inactive	inactive	inactive	inactive	inactive	inactive	inactive	inactive	inactive	inactive
O=C(OCc1ccccc1)C(=O)OCc1ccccc1	inactive	inactive	inactive	inactive	inactive	inactive	inactive	inactive	inactive	inactive
C=C1CC/C=C(\C)CC[C@@H]2[C@@H]1CC2(C)C	inactive	inactive	inactive	inactive	inactive	inactive	inactive	inactive	inactive	inactive
CCOC(=O)c1ccc(OC(=O)CCCCCN=C(N)N)cc1	inactive	inactive	inactive	inactive	inactive	inactive	14.3 µM (active)	inactive	inactive	inactive
Cc1nc2n(c(=O)c1CCN1CCC(c3noc4cc(F)ccc34)CC1)CCC[C@H]2O	inactive	inactive	inactive	inactive	inactive	inactive	inactive	inactive	inactive	inactive
CC(C)C(=O)OCCc1ccccc1	inactive	inactive	inactive	inactive	inactive	inactive	inactive	inactive	inactive	inactive
CN1C(C)(C)CCCC1(C)C	inactive	inactive	inactive	inactive	inactive	inactive	inactive	inactive	inactive	inactive
Cc1ccsc1/C=C/C1=NCCCN1C	inactive	inactive	inactive	inactive	inactive	inactive	inactive	inactive	inactive	inactive
COc1cc(C(=S)N2CCOCC2)cc(OC)c1OC	inactive	inactive	inactive	inactive	inactive	inactive	inactive	inactive	inactive	inactive
C[C@@H](Oc1ccc(CNC(=O)c2cccnc2Oc2ccc3c(c2)OCO3)c(F)c1)C(=O)O	inactive	inactive	inactive	inactive	inactive	inactive	inactive	inactive	inactive	inactive
CC1(C)S[C@@H]2[C@H](N=CN3CCCCCC3)C(=O)N2[C@H]1C(=O)O	inactive	inactive	inactive	inactive	inactive	inactive	inactive	inactive	inactive	inactive
CC(C)(C)NC(N)=O	inactive	inactive	inactive	inactive	inactive	inactive	inactive	inactive	inactive	inactive
COP(=O)(OC)OC(c1ccc(Cl)cc1)P(=O)(OC)OC (stereo not drawn)	inactive	inactive	inactive	inactive	inactive	inactive	inactive	inactive	inactive	inactive
N[C@@H](CCC(=O)Nc1ccc([N+](=O)[O-])cc1)C(=O)O	inactive	inactive	inactive	inactive	inactive	inactive	inactive	inactive	inactive	inactive

SMILES	Potency [1]	Potency [2]	outcome [3]	outcome [4]	outcome [5]	outcome [6]	Potency [7]	Potency [8]	outcome [9]	Potency (Aromatase (Homo sapiens))
NC(CO)C(=O)NNCc1ccc(O)c(O)c1O (stereo not drawn)	inactive	inactive	inactive	inactive	inactive	inactive	inactive	inactive	inactive	inactive
CC(C)=O	inactive	inactive	inactive	inactive	inactive	inactive	inactive	inactive	inactive	inactive
CC(C)(C)c1n[nH]c(=S)n(N)c1=O	inactive	inactive	inactive	inactive	inactive	inactive	inactive	inactive	inactive	inactive
C=C(C)C(=O)OCC(C)(C)COC(=O)C(=C)C	inactive	inactive	inactive	inactive	inactive	inactive	inactive	inactive	inactive	inactive
CCCCCCCC/C=C\CCCCCCCC(=O)OCCCC	inactive	inactive	inactive	inactive	inactive	inactive	inactive	inactive	inactive	inactive
COC(=O)CCCCCCCC(=O)OC	inactive	inactive	inactive	inactive	inactive	inactive	inactive	inactive	inactive	inactive
CCCCCCCCOS(=O)(=O)O	inactive	inactive	inactive	inactive	inactive	inactive	inactive	inactive	inactive	inactive
O=C(NCCc1c[nH]c2ccccc12)c1cccnc1	inactive	inactive	inactive	inactive	inactive	inactive	inactive	inactive	inactive	
O=C(O)Cc1cn(-c2ccccc2)nc1-c1ccc(Cl)cc1	inactive	inactive	inactive	inactive	inactive	inactive	inactive	inactive	inactive	inactive
CCC(C)NC(N)=O (stereo not drawn)	inactive	inactive	inactive	inactive	inactive	inactive	inactive	inactive	inactive	inactive
O=C1c2ccccc2C(=O)N1CCl	inactive	inactive	inactive	inactive	inactive	inactive	inactive	inactive	inactive	inactive
CN(C)CCOCCO	inactive	inactive	inactive	inactive	inactive	inactive	inactive	inactive	inactive	inactive
O=C(CS(=O)Cc1ccco1)NC/C=C\COc1cc(CN2CCCCC2)ccn1 (stereo not drawn)	inactive	inactive	inactive	inactive	inactive	inactive	inactive	inactive	inactive	inactive
NS(=O)(=O)c1ccc(NC(=O)CCC(=O)O)cc1	inactive	inactive	inactive	inactive	inactive	inactive	inactive	inactive	inactive	inactive
CCCCC(CC)COCCO (stereo not drawn)	inactive	inactive	inactive	inactive	inactive	inactive	inactive	inactive	inactive	inactive
COc1ccc(-c2cc(=O)c3c(O)cc(O[C@@H]4O[C@H](CO[C@@H]5O[C@@H](C)[C@H](O)[C@@H](O)[C@H]5O)[C@@H](O)[C@H](O)[C@H]4O)cc3o2)cc1O	inactive	inactive	inactive	inactive	inactive	inactive	inactive	inactive	inactive	inactive
CC(C)N(c1ccccc1)C(C)C	inactive	inactive	inactive	inactive	inactive	inactive	inactive	inactive	inactive	inactive
CCCCCCCCCC(C)=O	inactive	inactive	inactive	inactive	inactive	inactive	inactive	inactive	inactive	inactive
O=C(O)C(=O)Cc1ccccc1	inactive	inactive	inactive	inactive	inactive	inactive	inactive	inactive	inactive	inactive
CCCCN	inactive	inactive	inactive	inactive	inactive	inactive	inactive	inactive	inactive	inactive
Cc1cc(C(C)(C)C)c(O)c(C)c1CC1=NCCN1	inactive	inactive	inactive	inactive	inactive	inactive	inactive	inactive	inactive	inactive
CCCCCCCCC(=O)Cl	inactive	inactive	inactive	inactive	inactive	inactive	inactive	inactive	inactive	inactive
Nc1ccc(S(=O)(=O)Nc2ccc(Cl)nn2)cc1	inactive	inactive	inactive	inactive	inactive	inactive	inactive	inactive	inactive	inactive
